# Assay outcomes as filed in PubChem.
# S-ASM inh: blocks human secretory acid sphingomyelinase | P17405 | placental ASM, HMU-PC fluorogenic substrate, 60 min | Potency, µM (top dose mostly 57.5 µM), without a hit: at the highest dose activity change, negative = inhibition, hits mostly inhibitors | 340,000 compounds, 0.006% hits; note: potency is the fitted concentration of half-maximal effect
# Target sequence (P17405 47-631 limits assumed): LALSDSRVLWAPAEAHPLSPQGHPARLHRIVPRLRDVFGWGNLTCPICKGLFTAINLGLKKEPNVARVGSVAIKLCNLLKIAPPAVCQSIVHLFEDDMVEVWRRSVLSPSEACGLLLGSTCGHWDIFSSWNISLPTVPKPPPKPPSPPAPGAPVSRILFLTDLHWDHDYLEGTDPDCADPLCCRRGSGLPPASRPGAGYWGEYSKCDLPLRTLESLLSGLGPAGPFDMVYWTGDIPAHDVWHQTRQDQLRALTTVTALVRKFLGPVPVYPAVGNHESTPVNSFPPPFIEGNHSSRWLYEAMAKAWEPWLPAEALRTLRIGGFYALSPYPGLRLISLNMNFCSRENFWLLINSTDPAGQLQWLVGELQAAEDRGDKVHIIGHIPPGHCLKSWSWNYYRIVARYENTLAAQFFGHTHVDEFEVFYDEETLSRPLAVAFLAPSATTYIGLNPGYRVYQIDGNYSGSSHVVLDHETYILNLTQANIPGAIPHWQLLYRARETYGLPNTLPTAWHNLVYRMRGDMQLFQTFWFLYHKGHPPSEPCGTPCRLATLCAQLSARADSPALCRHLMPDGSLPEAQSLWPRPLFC
#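 Steps: dispense placental human ASM, pin compound, wait 10 min at room temperature, add HMU-PC0 substrate at 9 uM final, incubate 60 min at 37 °C, add stop solution raising pH to 10, read fluorescence.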
# TGFb SMAD3 inh: TGF-b pathway inhibition; AID 588855; HepG2 CAGA-GFP TGF-b/SMAD3 reporter, GFP fluorescence, 18 h; TGF-beta stimulated, 500 pg/mL final; Potency, µM (highest dose often 46.1 µM), inactives show at the top dose activity, negative = inhibition, hits mostly inhibitors; 410,000 compounds, 1.2% hits; note: potency is the fitted concentration of half-maximal effect; % is set by controls: 0 for no effect and ±100 for the full control effect; nearly all actives have a fitted effect of over 65% in size
#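 Per well, imaged GFP fluorescence of HEPG2 CAGA-GFP cells gives the signal; cells get compound, then TGF-beta (500 pg/mL final), 18 h at 37 degrees C; %Activity versus -TGF-beta and +DMSO controls.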
# DT40 TDP1 CPT: DT40-hTDP1 cell growth loss with CPT | 420,000 compounds, 12% hits | Potency, µM (highest dose often 46.2 µM), inactives show top-dose activity change, negative = growth inhibition, actives largely listed as inhibitors | chicken DT40 Tdp1-/-;hTDP1 cells + 20 nM CPT, ATP luminescence, 48 h; note: potency is the fitted concentration of half-maximal effect; % is set by controls: 0 for no effect and ±100 for the full control effect; nearly all actives have a fitted effect of over 55% in size
#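 Cell growth measured by CellTiter-Glo luminescence after a minimum 48 h, 37 C compound exposure with 20 nM CPT in Tdp1-knockout DT40 cells stably expressing hTDP1, seeded 400/well; qHTS titration format.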
# TDP1 cell noCPT: qHTS for Inhibitors of human tyrosyl-DNA phosphodiesterase 1 (TDP1): qHTS in cells in absence of CPT. DT40 Tdp1-/- hTDP1 cells, no CPT, ATP luminescence, 48 h. 420,000 compounds, 15% hits. Potency, µM (doses to about 46.2 µM), inactives show at the highest dose activity change, negative = growth inhibition, hits mostly inhibitors; note: potency is the fitted concentration of half-maximal effect; % is set by controls: 0 for no effect and ±100 for the full control effect; nearly all actives have a fitted effect of over 55% in size
#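 Growth of hTDP1-complemented DT40 Tdp1-knockout cells is measured by ATP luminescence after at least 48 hr compound exposure at 37 °C, with DMSO substituting for the 20 nM CPT used in the parallel screen.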
# HepG2 tox: kills HepG2 cells in TGF-b inhibitor counter-screen; 410,000 compounds, 0.76% hits; HepG2 CAGA-GFP viability, ATP luminescence, 18 h; Potency, µM (series often up to 46.1 µM), for inactives: at the top dose activity change, negative = cytotoxicity, actives largely listed as cytotoxic; note: potency is the fitted concentration of half-maximal effect
#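 HepG2 CAGA-GFP cells (1000/well, DMEM with 1% FBS) received compound, then TGF-beta at 500 pg/mL final, and were incubated 18 hours at 37 degrees C. Viability was read by CellTiter-Glo luminescence. Media-only wells were set as complete cell-killing and DMSO as no toxicity.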
# IL-1B inflam inh: blocks inflammasome-driven IL-1 beta release; THP-1 LPS/ATP IL-1B secretion, AlphaLISA, 16 h; hits give low values; activity change, % at 57.5 µM; 360,000 compounds, 4.7% hits; in the data active = activity change below about -50%; inconclusive = mostly about -30% to -49%; note: % is set by controls: 0 for no effect and ±100 for the full control effect
#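 Secreted IL-1B measured by AlphaLISA bead assay after 16 h compound exposure of THP-1 cells; compounds (final up to 57.5 uM) added 1 h before LPS (250 ng/mL) and ATP (1.25 mM) stimulation; lower signal means less secretion.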
# * marks the source's active call; other numbers are inactive results; ? = inconclusive; / = no result shown. Sampled rows, rich in hits. Any-hit rate of the full collection: about 19%. Unless noted, calls come from the whole dose curve; as a rule, active = well fitted curve in the direction sought with a large enough effect; inconclusive = small, poorly fitted or top-dose-only effect, or another doubt; inactive = no such curve, though single readings can be large; an effect the other way counts as inactive or inconclusive.
SMILES,S-ASM inh,TGFb SMAD3 inh,DT40 TDP1 CPT,TDP1 cell noCPT,HepG2 tox,IL-1B inflam inh
c1ccc(-c2csc(Nc3ccccn3)n2)cc1,-3%,-15%,-17%,?,-17%,-55*
C=CC[n+]1c(-c2ccccc2)csc1NC(C)(C)C,-1%,1%,5%,-24%,-11%,-19
CCn1ccc2cc(S(=O)(=O)N3CCC(C(=O)NCc4cccc(Cl)c4)CC3)ccc21,/,?,?,?,-10%,/
CC(C)c1ccc(S(=O)(=O)c2cn(CC(=O)Nc3ccc(F)cc3)c3ccccc3c2=O)cc1,/,-1%,-3%,3%,6%,/
CCCCN(C)CCNC(=O)c1cc(-c2cccnc2)nc2ccc(S(=O)(=O)N3CCC(C)CC3)cc12,-4%,1%,?,15µM*,-22%,-14
COc1ccc(CCNC(=O)c2cc3c(s2)-c2ccccc2OC3)cc1OC,/,-21%,?,12µM*,-31%,/
CCOC(=O)C1Nc2c(cc(C(F)(F)F)cc2[N+](=O)[O-])C2c3ccccc3CC12 (stereo not given),-20%,?,18µM*,?,-37%,12
O=c1[nH]c2cc([N+](=O)[O-])ccc2c2ccccc12,2%,-6%,-17%,-21%,4%,-3
COc1ccc(C(=O)NCc2ccccc2)cc1Br,2%,-10%,-10%,-11%,-22%,-7
Cc1ccc(/C=C2\SC(=S)N(NS(=O)(=O)c3ccc(C)cc3)C2=O)cc1,-18%,-13%,-2%,2%,-20%,3
COc1ccc(NC(=O)CCn2c(=O)c3cccn3c3ccccc32)c(OC)c1,0%,-16%,16µM*,21µM*,1%,0
O=C(c1cc(-c2ccccc2)on1)N(Cc1cccnc1)C(c1ccccn1)c1nc2ccccc2[nH]1 (stereo not given),/,?,?,?,-1%,25
COc1ccc(-c2c(C)nn3c(N4CCCCCC4)cc(C)nc23)cc1OC,-3%,?,23µM*,26µM*,-25%,-82*
CCOC(=O)N1CCN(C(=O)c2ccc(-n3c(C)ccc3C)cc2)CC1,0%,-17%,?,15µM*,1%,?
CCCc1cc(=O)oc2cc(C)cc(OC(=O)c3ccco3)c12,5%,0%,23µM*,18µM*,1%,-5
C#CCn1cc[n+](CC(=O)N(C)C)c1,3%,-12%,-12%,-8%,11%,-13
O=C(CCCN1C(=O)/C(=C/c2cccs2)SC1=S)NNC(=O)c1ccncc1,-4%,-1%,?,?,14%,0
CCCN1CCN(CCNC(=O)Nc2cc(OC)cc(OC)c2)CC1,/,-33%,-17%,3%,-18%,/
Cc1ccccc1NCc1nc2ccccc2n1CCOc1ccccc1,/,14µM*,?,?,-40%,/
C/C=C(/CC[C@@H](C)[C@H]1CC[C@H]2C3=CC[C@H]4[C@H](C)[C@@H](O)CC[C@]4(C)[C@H]3CC[C@]12C)C(C)C,/,/,-6%,-21%,/,/
CCOC(=O)c1ccc(NC(=O)CCn2c(=O)c3cccn3c3ccccc32)cc1,/,-3%,?,-13%,-4%,/
CNc1c(N)c(=O)oc2ccccc12,6%,-9%,-5%,-15%,-17%,11
COc1ccccc1N1CCN(C(=O)c2cnn(-c3ccc(C)c(C)c3)c2C2CCN(C(=O)OC(C)(C)C)CC2)CC1,/,-6%,21µM*,21µM*,7%,/
CC(C)C[C@H](NC(=O)c1nc[nH]c1C(=O)N1CCN(C(=O)OC(C)(C)C)CC1)C(=O)OCc1ccccc1,-6%,?,18µM*,16µM*,-32%,-71*
CC12CCC(C(=O)Nc3ccc(SC(F)F)cc3)(CC1=O)C2(C)C (stereo not given),-3%,0%,?,-27%,-27%,-81*
